Experiments:
Experiment in all cases: log2 ratio of Biotin-Ahx-Ub-VS probe labelling (fragment/DMSO); higher = less target engagement (more negative = stronger competition), active = hit call of the paper (q ≤ 0.05, log2 ratio ≤ -1)
Conditions in all cases: compound concentration: 200 uM; treatment time: 3 h
[1] = target: T1, USP42 (UniProt Q9H9J4)
T1 sequence (whole entry): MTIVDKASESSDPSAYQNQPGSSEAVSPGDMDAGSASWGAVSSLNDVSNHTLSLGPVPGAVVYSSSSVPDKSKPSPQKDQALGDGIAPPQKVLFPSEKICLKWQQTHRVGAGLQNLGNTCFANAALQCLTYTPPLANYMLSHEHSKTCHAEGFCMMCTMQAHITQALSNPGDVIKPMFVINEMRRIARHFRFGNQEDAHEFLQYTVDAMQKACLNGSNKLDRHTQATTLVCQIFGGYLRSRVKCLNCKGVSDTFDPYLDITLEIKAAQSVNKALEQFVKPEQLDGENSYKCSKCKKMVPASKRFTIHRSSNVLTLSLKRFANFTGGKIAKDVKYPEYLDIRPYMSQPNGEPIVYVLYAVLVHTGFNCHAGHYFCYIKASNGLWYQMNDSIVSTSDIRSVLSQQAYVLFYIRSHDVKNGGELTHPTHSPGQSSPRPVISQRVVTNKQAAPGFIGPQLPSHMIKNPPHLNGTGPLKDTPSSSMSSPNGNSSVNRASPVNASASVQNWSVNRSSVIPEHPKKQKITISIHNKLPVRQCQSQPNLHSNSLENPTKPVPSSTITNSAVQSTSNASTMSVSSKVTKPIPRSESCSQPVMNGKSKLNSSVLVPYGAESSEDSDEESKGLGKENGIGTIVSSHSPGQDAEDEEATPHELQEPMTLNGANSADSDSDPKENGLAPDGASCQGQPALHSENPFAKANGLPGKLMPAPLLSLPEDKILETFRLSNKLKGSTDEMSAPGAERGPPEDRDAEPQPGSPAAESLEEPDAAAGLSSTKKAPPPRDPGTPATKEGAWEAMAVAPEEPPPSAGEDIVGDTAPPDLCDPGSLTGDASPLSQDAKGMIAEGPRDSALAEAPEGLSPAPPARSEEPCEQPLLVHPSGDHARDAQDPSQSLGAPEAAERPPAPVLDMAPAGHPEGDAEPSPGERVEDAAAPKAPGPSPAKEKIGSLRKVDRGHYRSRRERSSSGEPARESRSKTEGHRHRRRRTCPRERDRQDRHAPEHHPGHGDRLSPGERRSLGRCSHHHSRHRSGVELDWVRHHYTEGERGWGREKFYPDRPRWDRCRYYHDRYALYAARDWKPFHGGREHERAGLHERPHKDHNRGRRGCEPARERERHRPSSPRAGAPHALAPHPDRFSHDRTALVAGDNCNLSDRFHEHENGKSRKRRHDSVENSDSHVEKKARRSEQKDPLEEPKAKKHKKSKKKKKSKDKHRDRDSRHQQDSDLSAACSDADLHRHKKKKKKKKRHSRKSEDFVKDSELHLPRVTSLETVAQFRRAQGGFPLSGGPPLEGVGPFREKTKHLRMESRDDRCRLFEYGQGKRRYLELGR
How it was run: (§1)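 Labelling with Biotin-Ahx-Ub-VS (0.5 µM final, 1 h) followed a 3 h triplicate treatment of HEK293T lysate (495 µg per sample, Tris/CHAPS/IGEPAL buffer with protease inhibitors) with fragment at 200 µM or vehicle. Labelled DUBs were NeutrAvidin-enriched, digested with LysC and trypsin, and run by diaPASEF LC-MS/MS. The values, average log2 fragment/vehicle ratios by unpaired t-test, come from global-median-normalised Spectronaut label-free quantities. Proteins with ≥2 unique peptides were used.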

[2] = target: USP46 (UniProt P62068)
Chain of USP46 (P62068 whole entry): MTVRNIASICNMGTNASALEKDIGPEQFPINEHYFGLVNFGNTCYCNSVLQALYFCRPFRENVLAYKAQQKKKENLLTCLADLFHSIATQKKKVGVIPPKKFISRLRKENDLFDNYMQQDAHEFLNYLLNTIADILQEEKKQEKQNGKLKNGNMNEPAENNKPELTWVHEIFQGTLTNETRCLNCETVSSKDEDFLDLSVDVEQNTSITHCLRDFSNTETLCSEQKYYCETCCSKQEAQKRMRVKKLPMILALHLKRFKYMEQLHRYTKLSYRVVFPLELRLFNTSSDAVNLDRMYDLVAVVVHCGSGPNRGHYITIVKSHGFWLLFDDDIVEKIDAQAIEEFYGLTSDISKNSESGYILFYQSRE
How it was run: as §1

[3] = target: T2, USP47 (UniProt Q96K76)
T2 sequence (whole entry): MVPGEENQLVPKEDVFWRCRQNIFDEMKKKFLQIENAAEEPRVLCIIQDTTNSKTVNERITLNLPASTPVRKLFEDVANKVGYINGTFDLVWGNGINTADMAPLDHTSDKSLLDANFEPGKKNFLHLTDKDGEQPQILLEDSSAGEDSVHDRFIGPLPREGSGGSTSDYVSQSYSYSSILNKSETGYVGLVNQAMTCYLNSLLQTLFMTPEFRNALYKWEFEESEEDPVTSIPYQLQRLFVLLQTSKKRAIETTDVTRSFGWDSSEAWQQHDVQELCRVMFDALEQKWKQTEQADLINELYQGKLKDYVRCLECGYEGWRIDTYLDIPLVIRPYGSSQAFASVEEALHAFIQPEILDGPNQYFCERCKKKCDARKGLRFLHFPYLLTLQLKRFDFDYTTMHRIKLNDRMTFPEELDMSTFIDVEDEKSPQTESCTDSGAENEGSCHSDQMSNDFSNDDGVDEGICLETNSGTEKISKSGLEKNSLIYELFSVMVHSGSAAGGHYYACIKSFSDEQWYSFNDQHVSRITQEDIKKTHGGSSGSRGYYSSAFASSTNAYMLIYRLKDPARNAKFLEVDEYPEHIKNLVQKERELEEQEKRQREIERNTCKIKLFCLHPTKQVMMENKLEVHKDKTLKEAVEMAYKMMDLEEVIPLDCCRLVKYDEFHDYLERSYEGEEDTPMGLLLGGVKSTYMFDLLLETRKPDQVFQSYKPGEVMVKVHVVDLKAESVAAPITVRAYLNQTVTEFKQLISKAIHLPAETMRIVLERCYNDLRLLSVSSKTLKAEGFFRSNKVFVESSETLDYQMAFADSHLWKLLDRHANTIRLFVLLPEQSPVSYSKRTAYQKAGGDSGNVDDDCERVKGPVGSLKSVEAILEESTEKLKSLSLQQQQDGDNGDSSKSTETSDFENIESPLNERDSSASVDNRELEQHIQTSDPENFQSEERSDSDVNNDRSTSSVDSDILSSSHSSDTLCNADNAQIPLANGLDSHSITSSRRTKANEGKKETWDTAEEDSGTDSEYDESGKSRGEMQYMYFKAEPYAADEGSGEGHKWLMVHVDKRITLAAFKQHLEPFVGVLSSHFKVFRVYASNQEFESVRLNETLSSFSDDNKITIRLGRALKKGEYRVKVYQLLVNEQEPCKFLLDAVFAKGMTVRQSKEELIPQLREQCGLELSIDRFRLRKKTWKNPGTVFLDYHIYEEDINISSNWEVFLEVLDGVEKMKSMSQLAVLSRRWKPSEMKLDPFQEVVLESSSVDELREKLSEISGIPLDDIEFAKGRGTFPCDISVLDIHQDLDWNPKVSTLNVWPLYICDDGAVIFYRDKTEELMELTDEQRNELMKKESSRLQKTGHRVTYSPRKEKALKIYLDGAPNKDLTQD
How it was run: as §1

[4] = target: T3, USP48 (UniProt Q86UV5)
T3 sequence (whole entry): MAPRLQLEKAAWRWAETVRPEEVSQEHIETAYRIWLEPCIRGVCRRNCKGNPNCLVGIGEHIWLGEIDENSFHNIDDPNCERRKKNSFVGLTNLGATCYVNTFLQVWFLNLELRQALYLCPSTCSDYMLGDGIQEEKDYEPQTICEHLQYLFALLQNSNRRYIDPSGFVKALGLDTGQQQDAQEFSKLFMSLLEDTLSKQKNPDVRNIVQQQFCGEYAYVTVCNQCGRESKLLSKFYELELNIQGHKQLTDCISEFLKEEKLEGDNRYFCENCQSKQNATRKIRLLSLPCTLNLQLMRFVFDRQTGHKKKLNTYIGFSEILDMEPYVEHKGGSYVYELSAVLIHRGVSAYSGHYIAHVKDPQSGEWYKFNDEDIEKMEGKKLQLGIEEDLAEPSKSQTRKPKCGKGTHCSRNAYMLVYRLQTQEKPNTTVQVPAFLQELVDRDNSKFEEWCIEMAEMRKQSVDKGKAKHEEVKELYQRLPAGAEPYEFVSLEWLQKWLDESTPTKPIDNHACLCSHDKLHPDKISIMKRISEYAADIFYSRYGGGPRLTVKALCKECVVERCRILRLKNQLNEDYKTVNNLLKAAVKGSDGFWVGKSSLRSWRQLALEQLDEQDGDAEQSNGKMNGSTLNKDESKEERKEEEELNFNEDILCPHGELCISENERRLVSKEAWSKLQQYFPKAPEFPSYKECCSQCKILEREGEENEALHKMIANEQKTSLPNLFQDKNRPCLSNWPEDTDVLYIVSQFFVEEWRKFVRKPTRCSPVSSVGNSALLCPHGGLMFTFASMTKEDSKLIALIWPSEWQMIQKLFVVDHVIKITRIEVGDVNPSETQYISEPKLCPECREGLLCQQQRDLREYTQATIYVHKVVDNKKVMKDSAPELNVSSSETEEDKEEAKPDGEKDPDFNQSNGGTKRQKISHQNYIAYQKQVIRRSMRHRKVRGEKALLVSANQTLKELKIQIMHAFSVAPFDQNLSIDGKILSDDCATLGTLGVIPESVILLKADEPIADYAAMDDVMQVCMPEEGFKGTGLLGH
How it was run: as §1

[5] = target: T4, USP5 (UniProt P45974)
T4 sequence (whole entry): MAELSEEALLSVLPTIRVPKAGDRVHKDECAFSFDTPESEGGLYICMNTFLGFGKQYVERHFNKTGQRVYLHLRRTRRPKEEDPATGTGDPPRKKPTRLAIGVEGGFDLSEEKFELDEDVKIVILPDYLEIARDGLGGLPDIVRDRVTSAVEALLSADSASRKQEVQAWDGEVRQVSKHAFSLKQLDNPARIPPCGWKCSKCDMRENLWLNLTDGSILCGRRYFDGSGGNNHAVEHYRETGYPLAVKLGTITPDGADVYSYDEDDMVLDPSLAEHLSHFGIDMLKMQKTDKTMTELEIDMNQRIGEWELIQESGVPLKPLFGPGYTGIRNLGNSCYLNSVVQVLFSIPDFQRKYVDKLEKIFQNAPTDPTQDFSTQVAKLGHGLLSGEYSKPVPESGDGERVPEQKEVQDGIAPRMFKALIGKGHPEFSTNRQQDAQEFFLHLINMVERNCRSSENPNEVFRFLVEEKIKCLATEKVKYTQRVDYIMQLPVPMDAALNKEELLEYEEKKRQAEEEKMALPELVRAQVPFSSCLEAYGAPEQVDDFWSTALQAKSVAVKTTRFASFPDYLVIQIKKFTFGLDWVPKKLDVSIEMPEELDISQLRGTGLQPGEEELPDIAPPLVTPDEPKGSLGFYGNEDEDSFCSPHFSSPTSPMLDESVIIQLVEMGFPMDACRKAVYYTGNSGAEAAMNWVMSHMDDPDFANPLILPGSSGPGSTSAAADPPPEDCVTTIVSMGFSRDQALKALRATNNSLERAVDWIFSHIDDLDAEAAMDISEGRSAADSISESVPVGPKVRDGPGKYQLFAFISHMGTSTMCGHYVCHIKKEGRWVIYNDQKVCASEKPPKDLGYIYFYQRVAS
How it was run: as §1

[6] = target: USP54 (UniProt Q70EL1)
How it was run: as §1

[7] = target: USP7 (UniProt Q93009)
Chain of USP7 (Q93009 whole entry, looked up): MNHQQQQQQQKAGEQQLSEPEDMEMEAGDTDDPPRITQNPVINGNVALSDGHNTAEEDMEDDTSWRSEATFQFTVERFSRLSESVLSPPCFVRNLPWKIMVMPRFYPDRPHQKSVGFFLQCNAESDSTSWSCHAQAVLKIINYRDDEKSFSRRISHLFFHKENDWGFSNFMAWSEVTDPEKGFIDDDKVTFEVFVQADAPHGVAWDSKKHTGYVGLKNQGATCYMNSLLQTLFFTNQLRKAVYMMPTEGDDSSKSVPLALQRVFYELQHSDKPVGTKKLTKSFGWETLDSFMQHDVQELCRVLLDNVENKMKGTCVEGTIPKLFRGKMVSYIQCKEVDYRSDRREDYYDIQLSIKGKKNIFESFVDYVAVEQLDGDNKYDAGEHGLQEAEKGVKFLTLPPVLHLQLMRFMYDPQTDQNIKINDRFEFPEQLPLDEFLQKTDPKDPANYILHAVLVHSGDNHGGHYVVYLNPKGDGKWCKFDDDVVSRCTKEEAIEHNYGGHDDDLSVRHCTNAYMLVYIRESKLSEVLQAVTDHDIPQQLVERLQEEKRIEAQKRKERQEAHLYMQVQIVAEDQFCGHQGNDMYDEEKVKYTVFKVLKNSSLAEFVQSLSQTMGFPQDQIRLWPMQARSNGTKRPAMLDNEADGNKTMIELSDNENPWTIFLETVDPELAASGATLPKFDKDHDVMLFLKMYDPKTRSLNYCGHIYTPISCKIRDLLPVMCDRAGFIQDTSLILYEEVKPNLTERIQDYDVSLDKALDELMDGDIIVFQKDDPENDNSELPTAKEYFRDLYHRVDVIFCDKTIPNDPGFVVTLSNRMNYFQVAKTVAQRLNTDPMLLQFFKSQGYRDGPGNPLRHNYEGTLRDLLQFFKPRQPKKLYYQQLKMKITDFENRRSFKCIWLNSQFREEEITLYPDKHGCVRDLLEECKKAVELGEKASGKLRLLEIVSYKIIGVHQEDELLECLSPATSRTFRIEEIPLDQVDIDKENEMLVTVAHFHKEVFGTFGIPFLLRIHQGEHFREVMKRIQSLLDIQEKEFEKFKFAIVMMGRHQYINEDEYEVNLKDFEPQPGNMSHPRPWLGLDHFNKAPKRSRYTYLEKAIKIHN
How it was run: as §1

[8] = target: T5, USP8 (UniProt P40818)
T5 sequence (whole entry): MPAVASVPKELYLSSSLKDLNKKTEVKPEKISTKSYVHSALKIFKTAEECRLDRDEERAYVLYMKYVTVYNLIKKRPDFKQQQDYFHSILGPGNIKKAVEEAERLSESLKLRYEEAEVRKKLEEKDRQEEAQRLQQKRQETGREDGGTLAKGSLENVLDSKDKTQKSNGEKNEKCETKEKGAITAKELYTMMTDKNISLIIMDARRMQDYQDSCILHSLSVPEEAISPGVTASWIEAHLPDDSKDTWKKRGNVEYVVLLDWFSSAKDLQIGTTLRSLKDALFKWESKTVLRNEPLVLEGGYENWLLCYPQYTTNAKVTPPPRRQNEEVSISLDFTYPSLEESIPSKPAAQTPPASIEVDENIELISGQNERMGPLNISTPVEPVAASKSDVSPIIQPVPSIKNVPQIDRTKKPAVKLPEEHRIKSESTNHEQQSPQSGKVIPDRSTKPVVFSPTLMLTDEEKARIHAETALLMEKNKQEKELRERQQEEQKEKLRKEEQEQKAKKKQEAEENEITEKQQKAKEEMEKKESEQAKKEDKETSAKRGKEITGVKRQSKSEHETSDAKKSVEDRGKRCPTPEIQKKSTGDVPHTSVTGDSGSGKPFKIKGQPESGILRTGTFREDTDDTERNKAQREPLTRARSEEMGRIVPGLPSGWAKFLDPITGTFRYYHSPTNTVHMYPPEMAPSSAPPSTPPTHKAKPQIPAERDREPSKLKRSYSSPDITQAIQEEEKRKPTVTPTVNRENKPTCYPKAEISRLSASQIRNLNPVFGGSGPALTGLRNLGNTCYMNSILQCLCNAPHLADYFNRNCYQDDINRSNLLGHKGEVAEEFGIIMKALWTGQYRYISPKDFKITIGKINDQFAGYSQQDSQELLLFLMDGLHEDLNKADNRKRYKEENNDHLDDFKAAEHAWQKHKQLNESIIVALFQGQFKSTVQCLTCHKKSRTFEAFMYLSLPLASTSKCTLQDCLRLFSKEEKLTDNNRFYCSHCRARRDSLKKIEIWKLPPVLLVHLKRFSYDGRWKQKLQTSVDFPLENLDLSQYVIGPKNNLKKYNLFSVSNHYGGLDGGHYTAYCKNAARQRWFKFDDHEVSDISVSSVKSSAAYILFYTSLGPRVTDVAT
How it was run: as §1

[9] = target: USP9X (UniProt Q93008)
Chain of USP9X (Q93008 whole entry): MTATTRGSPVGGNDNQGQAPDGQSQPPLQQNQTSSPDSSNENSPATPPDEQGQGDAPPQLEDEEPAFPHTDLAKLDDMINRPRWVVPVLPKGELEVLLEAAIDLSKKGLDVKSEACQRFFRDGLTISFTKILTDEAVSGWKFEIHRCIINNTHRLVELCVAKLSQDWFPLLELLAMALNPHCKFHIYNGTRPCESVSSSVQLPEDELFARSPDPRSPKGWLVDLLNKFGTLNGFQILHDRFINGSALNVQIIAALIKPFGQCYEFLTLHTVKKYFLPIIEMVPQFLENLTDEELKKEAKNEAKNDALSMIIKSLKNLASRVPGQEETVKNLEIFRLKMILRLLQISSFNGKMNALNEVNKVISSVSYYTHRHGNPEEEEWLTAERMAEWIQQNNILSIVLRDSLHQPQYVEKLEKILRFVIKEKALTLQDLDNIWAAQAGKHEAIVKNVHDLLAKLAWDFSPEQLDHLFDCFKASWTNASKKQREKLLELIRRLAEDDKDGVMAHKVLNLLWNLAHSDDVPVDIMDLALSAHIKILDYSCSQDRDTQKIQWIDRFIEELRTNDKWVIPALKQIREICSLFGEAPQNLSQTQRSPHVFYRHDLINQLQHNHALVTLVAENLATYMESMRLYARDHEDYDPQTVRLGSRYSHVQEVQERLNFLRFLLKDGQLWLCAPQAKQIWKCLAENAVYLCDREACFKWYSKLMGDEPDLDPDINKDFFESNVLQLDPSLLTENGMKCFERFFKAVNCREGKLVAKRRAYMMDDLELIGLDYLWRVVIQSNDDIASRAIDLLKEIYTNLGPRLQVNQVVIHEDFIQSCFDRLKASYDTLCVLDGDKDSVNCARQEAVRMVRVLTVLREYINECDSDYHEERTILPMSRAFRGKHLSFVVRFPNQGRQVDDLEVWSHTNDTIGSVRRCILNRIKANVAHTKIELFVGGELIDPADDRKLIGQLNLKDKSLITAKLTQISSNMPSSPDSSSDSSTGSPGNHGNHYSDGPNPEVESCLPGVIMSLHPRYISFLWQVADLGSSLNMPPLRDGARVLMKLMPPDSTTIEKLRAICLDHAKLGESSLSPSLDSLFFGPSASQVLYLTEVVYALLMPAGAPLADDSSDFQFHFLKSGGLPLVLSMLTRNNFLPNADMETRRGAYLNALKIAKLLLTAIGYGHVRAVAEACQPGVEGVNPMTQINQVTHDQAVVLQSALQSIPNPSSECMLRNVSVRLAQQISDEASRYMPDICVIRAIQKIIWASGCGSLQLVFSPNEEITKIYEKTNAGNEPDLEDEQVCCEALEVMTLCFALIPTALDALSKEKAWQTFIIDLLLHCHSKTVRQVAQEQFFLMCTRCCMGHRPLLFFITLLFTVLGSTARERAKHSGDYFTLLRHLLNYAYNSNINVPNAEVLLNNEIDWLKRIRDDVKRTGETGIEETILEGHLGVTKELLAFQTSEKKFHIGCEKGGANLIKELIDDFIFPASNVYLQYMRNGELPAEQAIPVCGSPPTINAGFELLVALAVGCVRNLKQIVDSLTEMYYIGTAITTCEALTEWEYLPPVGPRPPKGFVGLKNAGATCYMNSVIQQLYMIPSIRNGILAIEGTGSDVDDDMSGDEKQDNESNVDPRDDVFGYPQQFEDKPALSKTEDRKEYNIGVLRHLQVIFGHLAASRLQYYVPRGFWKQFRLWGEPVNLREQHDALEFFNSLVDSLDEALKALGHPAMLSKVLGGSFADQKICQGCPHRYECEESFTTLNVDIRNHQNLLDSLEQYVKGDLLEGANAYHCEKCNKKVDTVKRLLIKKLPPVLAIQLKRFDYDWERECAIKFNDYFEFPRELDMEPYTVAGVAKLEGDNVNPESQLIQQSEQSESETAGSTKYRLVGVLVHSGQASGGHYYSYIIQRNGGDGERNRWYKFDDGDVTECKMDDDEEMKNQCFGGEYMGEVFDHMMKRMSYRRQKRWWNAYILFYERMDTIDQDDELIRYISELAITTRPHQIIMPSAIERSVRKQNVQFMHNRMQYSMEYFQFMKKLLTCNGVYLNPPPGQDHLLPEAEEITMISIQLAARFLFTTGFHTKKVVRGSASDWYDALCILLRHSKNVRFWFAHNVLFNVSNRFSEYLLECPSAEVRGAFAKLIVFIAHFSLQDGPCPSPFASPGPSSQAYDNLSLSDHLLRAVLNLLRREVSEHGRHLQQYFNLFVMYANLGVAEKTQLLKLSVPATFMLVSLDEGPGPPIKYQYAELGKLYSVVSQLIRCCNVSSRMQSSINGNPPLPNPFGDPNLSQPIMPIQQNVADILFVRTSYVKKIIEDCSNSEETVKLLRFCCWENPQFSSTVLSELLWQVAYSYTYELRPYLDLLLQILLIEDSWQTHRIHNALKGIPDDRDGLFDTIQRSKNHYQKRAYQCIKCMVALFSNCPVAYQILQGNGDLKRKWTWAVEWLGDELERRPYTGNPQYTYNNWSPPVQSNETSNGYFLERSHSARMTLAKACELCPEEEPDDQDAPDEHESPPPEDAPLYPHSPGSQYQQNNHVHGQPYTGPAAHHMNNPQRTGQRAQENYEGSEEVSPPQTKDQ
How it was run: as §1

[10] = target: UniProt O00487
Chain of UniProt O00487 (O00487 whole entry): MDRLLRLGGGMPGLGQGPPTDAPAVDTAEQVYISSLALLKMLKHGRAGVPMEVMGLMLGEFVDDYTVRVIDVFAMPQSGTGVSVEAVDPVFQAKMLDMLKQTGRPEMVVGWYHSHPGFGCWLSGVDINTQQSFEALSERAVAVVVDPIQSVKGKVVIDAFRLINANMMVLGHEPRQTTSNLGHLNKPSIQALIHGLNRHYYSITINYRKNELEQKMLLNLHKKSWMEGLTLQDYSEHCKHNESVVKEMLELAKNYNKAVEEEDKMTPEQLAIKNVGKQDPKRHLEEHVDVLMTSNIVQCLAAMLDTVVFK
How it was run: as §1

Measured: log2 ratio of Biotin-Ahx-Ub-VS probe labelling

O=C(CCl)N1c2ccccc2NC(=O)C12CCCC2
inactive: [1] 0.622 | [2] -0.278 | [3] 0.0188 | [5] 0.581 | [6] -0.355 | [8] 0.279 | [9] -0.316 | [10] 0.0785
active: [4] -1.04 | [7] -2.11
